For some assays here: Potency and affinity values are given separately.
Columns and labels:
Design in all cases: scale not given: direction of the effect not stated beside the values
[1] = molecular target: Protein translocase subunit SecA (Escherichia coli (strain K12)) (UniProt P10408); test: Assay to Identify E. coli SecA ATPase Inhibitors; format: functional; settings: 30 µM
[2] = molecular target: T1, Ubiquitin-activating enzyme e1, putative (Leishmania donovani (strain BPK282A1)) (UniProt E9BSI1); test: Leishmania donovani Ubiquitin Activating Enzyme (LdE1); format: functional; settings: 30 µM
T1 sequence (whole entry): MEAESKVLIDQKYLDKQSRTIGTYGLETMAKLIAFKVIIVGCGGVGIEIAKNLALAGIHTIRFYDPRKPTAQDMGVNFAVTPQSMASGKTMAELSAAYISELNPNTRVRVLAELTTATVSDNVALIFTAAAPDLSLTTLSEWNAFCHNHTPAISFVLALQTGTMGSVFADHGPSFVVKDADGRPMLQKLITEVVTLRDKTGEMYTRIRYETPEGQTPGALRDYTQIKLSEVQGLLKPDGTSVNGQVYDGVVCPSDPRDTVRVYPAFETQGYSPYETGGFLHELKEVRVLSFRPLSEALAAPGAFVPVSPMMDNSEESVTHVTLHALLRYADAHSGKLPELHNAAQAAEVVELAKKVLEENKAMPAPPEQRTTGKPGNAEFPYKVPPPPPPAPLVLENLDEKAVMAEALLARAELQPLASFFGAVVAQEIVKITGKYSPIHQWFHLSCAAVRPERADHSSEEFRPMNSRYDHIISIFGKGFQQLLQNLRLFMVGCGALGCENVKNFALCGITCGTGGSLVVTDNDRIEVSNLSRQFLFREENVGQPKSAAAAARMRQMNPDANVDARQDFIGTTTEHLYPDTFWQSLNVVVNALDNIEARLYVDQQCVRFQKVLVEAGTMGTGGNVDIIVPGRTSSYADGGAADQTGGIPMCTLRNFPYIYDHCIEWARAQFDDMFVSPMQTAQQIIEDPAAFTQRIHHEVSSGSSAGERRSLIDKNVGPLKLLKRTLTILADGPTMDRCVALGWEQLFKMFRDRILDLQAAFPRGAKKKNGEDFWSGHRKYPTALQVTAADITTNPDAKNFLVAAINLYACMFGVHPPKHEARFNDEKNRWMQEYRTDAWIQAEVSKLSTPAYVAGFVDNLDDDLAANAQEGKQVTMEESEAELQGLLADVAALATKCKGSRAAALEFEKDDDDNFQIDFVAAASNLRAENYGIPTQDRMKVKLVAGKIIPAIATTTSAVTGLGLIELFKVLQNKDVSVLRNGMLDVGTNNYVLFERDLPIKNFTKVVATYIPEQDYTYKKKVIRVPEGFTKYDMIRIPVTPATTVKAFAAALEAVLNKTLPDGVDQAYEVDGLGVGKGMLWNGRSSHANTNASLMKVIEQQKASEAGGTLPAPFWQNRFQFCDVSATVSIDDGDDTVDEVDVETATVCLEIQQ

[3] = molecular target: AMP-activated protein kinase, AMPK (Homo sapiens) (UniProt P54646+O43741+P54619+Q9UGJ0+Q9Y478+Q13131+Q9UGI9); test: AMP-dependent Kinase enzyme assay. An in vitro enzyme assay that detects ADP turnover that is directly proportional to AMPK activity. This uses naive AMPK that is activated during the assay with MK-8722; format: functional; settings: 30 µM
[4] = molecular target: Sialic acid-binding Ig-like lectin 9 (Homo sapiens) (UniProt Q9Y336); test: Hs-Siglec9 ALPHAscreen SOP 20170721; settings: 10 µM
Trypanosoma cruzi = test: Trypanosoma cruzi phosphomannomutase and mannose-1-phosphate guanylyltransferase assay; format: functional; settings: 10 µM
[5] = molecular target: T2, Arginase-2, mitochondrial (Homo sapiens) (UniProt P78540); test: in vitro enzyme assay to detect the production of urea directly proportional to the activity of Arginase II; format: functional; settings: 33.3 µM; further: in the data most compounds retested in dose-response had high values
T2 sequence (whole entry): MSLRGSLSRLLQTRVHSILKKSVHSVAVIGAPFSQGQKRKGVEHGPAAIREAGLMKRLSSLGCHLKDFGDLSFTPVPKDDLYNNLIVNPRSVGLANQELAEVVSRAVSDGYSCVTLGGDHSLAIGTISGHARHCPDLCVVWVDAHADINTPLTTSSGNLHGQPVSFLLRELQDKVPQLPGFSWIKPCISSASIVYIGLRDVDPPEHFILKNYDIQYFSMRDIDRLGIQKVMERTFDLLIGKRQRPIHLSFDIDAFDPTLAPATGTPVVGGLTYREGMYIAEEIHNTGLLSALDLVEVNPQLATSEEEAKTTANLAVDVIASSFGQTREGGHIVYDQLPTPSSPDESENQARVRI

[6] = molecular target: T3, Proteasome subunit beta (Trypanosoma cruzi) (UniProt O96673); test: Trypanosoma cruzi proteasome chymotrypsin-like activity (TcProtChymo) assay.; further: in the data most compounds retested in dose-response had high values; format: functional; settings: 9.37 µM
T3 sequence (whole entry): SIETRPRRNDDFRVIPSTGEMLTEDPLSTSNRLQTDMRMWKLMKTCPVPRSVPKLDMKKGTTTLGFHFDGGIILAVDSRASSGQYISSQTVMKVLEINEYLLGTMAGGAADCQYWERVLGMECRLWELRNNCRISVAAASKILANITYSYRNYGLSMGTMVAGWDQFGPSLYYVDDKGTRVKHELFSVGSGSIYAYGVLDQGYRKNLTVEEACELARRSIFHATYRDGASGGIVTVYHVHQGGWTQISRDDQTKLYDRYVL

Homo sapiens = species: Homo sapiens; test: To identify inhibition of the IFN signalling (Jak-Stat) pathway via expression of an eGFP reporter gene under the control of an IFN-stimulated response element (ISRE) containing MxA promoter.; format: functional; settings: 30 µM
[7] = molecular target: T4, Tyrosyl-tRNA synthetase, putative (Trypanosoma cruzi (strain CL Brener)) (UniProt Q4DSP6); test: Trypanosoma cruzi tyrosyl tRNA synthetase (TcYRS) _High Tyrosine SOP; format: functional; settings: 30 µM; further: in the data most compounds retested in dose-response had high values
T4 sequence (whole entry): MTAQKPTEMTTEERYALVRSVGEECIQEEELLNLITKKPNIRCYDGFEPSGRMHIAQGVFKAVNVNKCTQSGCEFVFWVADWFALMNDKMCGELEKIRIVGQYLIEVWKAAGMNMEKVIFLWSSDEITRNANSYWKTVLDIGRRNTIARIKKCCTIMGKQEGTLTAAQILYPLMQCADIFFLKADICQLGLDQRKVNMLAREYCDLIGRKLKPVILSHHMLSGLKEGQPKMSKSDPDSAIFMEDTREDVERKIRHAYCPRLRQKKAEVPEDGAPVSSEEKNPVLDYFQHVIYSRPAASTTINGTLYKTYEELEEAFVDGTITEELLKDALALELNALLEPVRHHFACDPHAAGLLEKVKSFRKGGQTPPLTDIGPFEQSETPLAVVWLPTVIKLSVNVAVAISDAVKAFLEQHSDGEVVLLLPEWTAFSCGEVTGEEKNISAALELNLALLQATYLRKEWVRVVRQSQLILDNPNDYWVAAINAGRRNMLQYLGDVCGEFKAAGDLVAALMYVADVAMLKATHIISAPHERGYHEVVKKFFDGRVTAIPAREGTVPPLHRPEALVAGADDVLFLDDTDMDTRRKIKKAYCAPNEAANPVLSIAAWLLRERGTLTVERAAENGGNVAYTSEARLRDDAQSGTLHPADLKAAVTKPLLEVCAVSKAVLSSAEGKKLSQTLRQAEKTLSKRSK

[8] = molecular target: T4, Tyrosyl-tRNA synthetase, putative (Trypanosoma cruzi (strain CL Brener)); test: Trypanosoma cruzi tyrosyl tRNA synthetase (TcYRS) SOP; format: functional; settings: 30 µM
[9] = molecular target: Chromo domain-containing protein 1 (Saccharomyces cerevisiae (strain ATCC 204508 / S288c) (Baker's yeast)) (UniProt P32657); test: ScCHD-1 Enzyme Inhibition Assay; format: functional; settings: 30 µM; further: in the data most compounds retested in dose-response had high values
Chromo domain-containing protein 1 (Saccharomyces cerevisiae (strain ATCC 204508 / S288c) (Baker's yeast)), sequence (P32657 whole entry, the tested form may be a part): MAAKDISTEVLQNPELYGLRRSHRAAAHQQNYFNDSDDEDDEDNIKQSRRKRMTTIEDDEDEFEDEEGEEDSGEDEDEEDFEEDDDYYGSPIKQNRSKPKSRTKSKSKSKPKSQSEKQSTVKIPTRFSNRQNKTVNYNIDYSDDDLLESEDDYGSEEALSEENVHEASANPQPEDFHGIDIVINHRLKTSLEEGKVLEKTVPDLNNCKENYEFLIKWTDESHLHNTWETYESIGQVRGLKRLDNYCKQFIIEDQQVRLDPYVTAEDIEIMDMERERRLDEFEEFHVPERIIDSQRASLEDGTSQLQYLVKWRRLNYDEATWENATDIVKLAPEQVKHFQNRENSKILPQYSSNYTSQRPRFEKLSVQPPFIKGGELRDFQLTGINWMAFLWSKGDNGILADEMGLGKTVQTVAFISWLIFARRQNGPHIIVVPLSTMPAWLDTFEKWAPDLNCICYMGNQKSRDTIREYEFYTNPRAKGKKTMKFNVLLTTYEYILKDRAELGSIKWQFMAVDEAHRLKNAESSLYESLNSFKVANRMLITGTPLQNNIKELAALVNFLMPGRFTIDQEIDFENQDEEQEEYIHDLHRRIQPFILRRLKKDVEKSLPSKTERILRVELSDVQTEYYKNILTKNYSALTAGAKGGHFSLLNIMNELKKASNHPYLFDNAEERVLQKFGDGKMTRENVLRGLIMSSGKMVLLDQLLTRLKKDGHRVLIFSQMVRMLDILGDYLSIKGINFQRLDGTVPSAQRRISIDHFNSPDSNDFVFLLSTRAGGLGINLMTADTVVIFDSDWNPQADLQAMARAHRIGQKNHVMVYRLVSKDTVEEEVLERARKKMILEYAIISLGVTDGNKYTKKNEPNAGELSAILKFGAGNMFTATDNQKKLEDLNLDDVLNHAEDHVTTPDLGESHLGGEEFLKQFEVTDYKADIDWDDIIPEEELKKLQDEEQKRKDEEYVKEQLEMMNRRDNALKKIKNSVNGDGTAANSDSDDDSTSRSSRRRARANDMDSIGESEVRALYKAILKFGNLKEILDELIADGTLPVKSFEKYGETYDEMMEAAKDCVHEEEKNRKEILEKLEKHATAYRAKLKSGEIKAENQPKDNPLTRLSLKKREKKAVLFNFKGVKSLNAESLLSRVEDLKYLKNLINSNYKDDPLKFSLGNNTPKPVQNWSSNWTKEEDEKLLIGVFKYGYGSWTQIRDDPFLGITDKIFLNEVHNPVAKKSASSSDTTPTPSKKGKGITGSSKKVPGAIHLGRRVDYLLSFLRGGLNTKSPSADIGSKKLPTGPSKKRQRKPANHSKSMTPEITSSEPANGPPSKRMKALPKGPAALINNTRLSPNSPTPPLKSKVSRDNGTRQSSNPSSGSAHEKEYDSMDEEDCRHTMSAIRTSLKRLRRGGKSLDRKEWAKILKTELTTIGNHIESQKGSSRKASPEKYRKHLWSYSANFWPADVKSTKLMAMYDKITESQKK

Protein translocase subunit SecA (Escherichia coli (strain K12)), sequence (P10408 whole entry): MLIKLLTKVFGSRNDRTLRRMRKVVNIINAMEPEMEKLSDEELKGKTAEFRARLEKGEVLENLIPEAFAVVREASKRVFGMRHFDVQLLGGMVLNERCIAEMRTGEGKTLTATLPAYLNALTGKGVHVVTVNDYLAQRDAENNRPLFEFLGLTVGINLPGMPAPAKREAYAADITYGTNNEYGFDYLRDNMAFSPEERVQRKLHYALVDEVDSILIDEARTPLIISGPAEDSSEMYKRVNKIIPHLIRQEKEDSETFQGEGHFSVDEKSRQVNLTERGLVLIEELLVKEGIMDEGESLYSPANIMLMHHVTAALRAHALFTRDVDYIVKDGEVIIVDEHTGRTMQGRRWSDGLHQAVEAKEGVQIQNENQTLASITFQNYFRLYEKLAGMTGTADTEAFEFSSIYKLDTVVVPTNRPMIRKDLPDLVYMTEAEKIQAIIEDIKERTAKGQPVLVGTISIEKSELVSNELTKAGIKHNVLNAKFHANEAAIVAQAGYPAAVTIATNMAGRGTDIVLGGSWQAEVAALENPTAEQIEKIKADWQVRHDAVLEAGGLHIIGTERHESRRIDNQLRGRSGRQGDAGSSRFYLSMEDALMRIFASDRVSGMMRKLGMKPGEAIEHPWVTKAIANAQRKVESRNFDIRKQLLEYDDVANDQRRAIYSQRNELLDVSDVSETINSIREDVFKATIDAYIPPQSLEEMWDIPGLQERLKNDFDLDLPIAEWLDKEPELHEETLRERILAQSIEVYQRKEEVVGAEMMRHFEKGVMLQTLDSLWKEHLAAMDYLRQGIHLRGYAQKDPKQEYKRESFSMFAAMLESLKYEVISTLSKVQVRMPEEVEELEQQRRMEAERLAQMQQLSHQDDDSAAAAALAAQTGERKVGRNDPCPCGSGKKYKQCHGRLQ
Sialic acid-binding Ig-like lectin 9 (Homo sapiens), sequence (Q9Y336 whole entry): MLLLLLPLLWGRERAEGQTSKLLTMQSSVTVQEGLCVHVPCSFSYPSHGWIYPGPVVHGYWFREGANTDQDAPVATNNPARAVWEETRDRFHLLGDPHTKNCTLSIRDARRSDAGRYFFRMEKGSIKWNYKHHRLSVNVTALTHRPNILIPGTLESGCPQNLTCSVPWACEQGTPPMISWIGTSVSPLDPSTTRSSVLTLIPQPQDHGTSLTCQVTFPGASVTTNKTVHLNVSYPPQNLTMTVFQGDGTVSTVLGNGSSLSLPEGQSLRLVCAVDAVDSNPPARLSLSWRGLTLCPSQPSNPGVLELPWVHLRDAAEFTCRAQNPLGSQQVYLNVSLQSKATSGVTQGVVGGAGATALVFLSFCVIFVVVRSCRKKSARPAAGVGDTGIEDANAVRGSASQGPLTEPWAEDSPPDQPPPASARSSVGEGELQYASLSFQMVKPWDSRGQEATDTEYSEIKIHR

Row | SMILES | Percent Effect [1] | Percent Effect [2] | Percent Effect [3] | Percent Effect [4] | Percent Effect (Trypanosoma cruzi) | Percent Effect [5] | Percent Effect [6] | Percent Effect (Homo sapiens) | Percent Effect [7] | Percent Effect [8] | Percent Effect [9]
1 | O=C(CN1CCCCC1Cn1cccn1)NC1CCN(C2CC2)CC1 (configuration not stated) | -0.952% | 0% | -4.99% | 6.13% | -1.16% | -4.29% | 13.3% | 1.18% | 0.529% | 2.44% | -1.27%
2 | O=S(=O)(C1CC1)N1CC[C@]2(C[C@@H](Oc3ccccn3)CO2)C1 | -2.9% | 10.4% | 2.58% | 5.55% | -2.46% | 3.23% | 7.66% | 11.7% | 0% | 8.97% | -7.95%
3 | CS(=O)(=O)CCC(=O)Nc1cnn(-c2ccccc2Cl)c1 | -5.57% | 13.5% | -8% | 12.3% | 2.88% | -0.185% | 6.28% | 6.38% | 7.92% | 18.3% | -8.04%
4 | Cc1nc(CNCC2CCCN2c2cccnn2)no1 (configuration not stated) | -3.3% | -13% | -11.2% | -6.04% | 8.32% | -6.53% | 15.6% | -2.13% | 9.52% | 14.1% | -23.1%
5 | COc1ccccc1OCC(=O)Nc1ncccc1OC(F)F | -3.34% | 1.39% | -0.812% | -4.65% | -7.48% | 4.86% | 13.2% | -3.02% | 1.05% | -5.13% | -3.95%
6 | CCN1CC(C(=O)NCc2ccccc2-n2cccn2)CC1=O (configuration not stated) | -2.49% | 13% | 0.208% | 2.02% | 2.45% | -1.05% | 15% | 11% | 5.71% | 23.5% | -8.96%
7 | O=C(NCc1cncc2c1CCN(Cc1cccc(F)c1)C2)C1CC1 | -4.48% | 0% | 5.3% | 4.67% | -3.97% | -5.59% | 7.96% | 9.89% | -5.21% | 6.17% | 2.56%
8 | CC(C)n1ccnc1C1CCCN(c2ccccn2)C1 (configuration not stated) | -4.71% | 5.33% | -0.644% | 4% | -2.43% | 0% | 18.7% | 15.1% | 3.83% | 11.1% | -7.89%
9 | Cc1ncc(C)c(N2CCCC(CO)(Cc3cccc(Cl)c3)C2)n1 (configuration not stated) | -3.59% | 13% | 3.66% | 15.9% | 5.61% | 9.65% | 13.1% | 34% | 7.53% | 13.6% | -6.49%
10 | CN(C(=O)c1cccc2[nH]ncc12)C1CCN(c2ccccn2)CC1 | -8.48% | 7.79% | -0.81% | -5.52% | -4.6% | -3.16% | -4.12% | 30.5% | 0.952% | 2.35% | -18.1%
11 | CCOC(=O)N1CCN(Cc2ccc(OCc3nccn3C)cc2)CC1 | -5.3% | 23.4% | 3.48% | -0.124% | 0.562% | 1.42% | 13.7% | 11.1% | 9.71% | 14.6% | -7.78%
12 | CNC(=O)[C@H]1C[C@@H]2CN(C(=O)c3ccco3)C[C@@H]2N1S(C)(=O)=O | -2.51% | 13.3% | -0.761% | -3.21% | 3.48% | 90.5% | 12.7% | -4.85% | 6.25% | 17.5% | -6.67%
13 | COCCN(Cc1ccc(F)cc1Cl)C(=O)c1ccncc1 | -1.67% | -1.39% | -3.11% | 0.447% | 0.486% | -1.32% | 5.09% | 0.399% | -1.05% | 0% | -1.32%
14 | COCCc1noc(CN2CCN(CC(O)c3ccccc3)CC2)n1 (configuration not stated) | -7.76% | 6.33% | 4.46% | -0.576% | -1.54% | 1.07% | 6.69% | 12% | 11.5% | 10.1% | -14.9%
15 | CC1=Nc2c(c(=O)[nH]n2C(C)C)C(c2cccs2)S1 (configuration not stated) | -7.07% | -1.33% | 2.48% | 1.91% | 0.197% | -3.7% | 9.8% | 11.9% | 19.1% | 25.6% | -2.82%
16 | CN(CCO)Cc1nnc(C2CCN(C(=O)C(C)(C)C)CC2)n1C | -2.6% | 5.33% | 1.76% | -1.99% | -7.69% | 6.25% | 16.6% | 2.97% | 0.546% | 3.7% | -6%
17 | CNS(=O)(=O)Cc1ccc(CNC(=O)c2cccc(C)n2)cc1 | -2.39% | 23.4% | 0.0556% | 2.86% | 4.12% | -3.92% | 5.57% | 15.5% | 11.7% | 21.9% | -7.52%
18 | Cc1ccc(CC(=O)NCCCNS(C)(=O)=O)cc1 | -0.957% | 13.9% | 3.16% | 0.198% | -2.56% | -1.94% | 14.8% | -1.21% | 6.25% | 15.2% | -16.2%
19 | O=C(CCc1cccs1)N1CCCCC1Cn1cccn1 (configuration not stated) | -6.87% | 10.4% | -2.34% | -15.4% | 5.19% | -1.47% | 10.4% | 1.69% | 5.71% | 21.2% | -15.9%
20 | CCS(=O)(=O)N1CCOC2(CCCN(c3ccc(C)nn3)C2)C1 (configuration not stated) | -0.413% | 2.67% | 3.56% | 2.28% | -1.35% | -48.9% | 6.67% | -5.88% | -1.04% | -2.5% | 0.0361%
21 | CCCNC(=O)c1sccc1N(C)S(=O)(=O)c1ccc(Cl)cc1 | 1.13% | 7.89% | -1.42% | -7.73% | -8.67% | 9.47% | 13.3% | 38.4% | -4.25% | -2.6% | -1.51%
22 | CC(CNC(=O)N1CCSCC1)Cc1cccs1 (configuration not stated) | -4.11% | 0% | 0.113% | -1.72% | -0.195% | -2.08% | 5.83% | 1.53% | 4.95% | 6.1% | -3.96%

Reference: ChEMBL document CHEMBL3988442, “University of Dundee, Small-Polar-MMV Screening Library” (2021)
